What all share (assay): qHTS profiling for inhibitors of Plasmodium falciparum proliferation (AID 504749); also: nearly all actives have a fitted effect of over 60% in size
Holding throughout (details): P. falciparum in erythrocytes, SYBR Green DNA, 72 h; series mostly up to 28.7 µM

The subject of experiment [1] is DFO2036. Put shortly: (§1)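 Each compound contacts P. falciparum-infected red blood cells for 72 h at 37 C; lysis buffer (Tris, EDTA, saponin, Triton X, SYBR Green I) is added and fluorescence measured next morning; values normalized to controls.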
Experiment [2] deals with DIV14. Put shortly:
as §1

The subject of experiment [3] is DIV17. Put shortly:
as §1

The test system of experiment [4] is DIV30. The method in brief:
as §1

The subject of experiment [5] is Dd2. Put shortly: as §1
Experiment [6] concerns ECU. Put shortly: as §1
Experiment [7] concerns FAB9. Put shortly:
as §1

In experiment [8] the test system is GB4. Put shortly: as §1
In experiment [9] the test system is HB3. The method in brief: as §1
Experiment [10] has as its system ICS. The method in brief:
as §1

Experiment [11] has as its system JCK. The method in brief:
as §1

The subject of experiment [12] is N140. Put shortly: as §1
Experiment [13] has as its system P93_24. Put shortly:
as §1

Experiment [14] relates to P94_40. Put shortly:
as §1

In experiment [15] the test system is PAD. The method in brief: as §1
Experiment [16] relates to PC15. The method in brief:
as §1

Experiment [17] has as its system PC26. The method in brief: as §1
The subject of experiment [18] is PC49. Put shortly:
as §1

Experiment [19] has as its system SC27B. Put shortly: as §1
Experiment [20] concerns TAB109. Put shortly:
as §1

Results filed as inconclusive are left out. Calls of active or inactive are those of the source. Calls follow the shape of the dose curve; as a rule, active = well fitted inhibition curve with a large enough effect; inconclusive = small, poorly fitted or top-dose-only effect; inactive = flat fitted curve, though single readings scatter.

In PubChem BioAssay (NCATS) one finds Potency data, which are given here for 13 compounds.
Potency is read from the fitted curve at half-maximal effect.

Regarding `CC(=O)OCC1=C(C(=O)O)N2C(=O)[C@@H](NC(=O)Cc3cccs3)[C@H]2SC1`, the Potency entry in [1], in [2], in experiment [3], in [4], in [5] and in experiment [6] was “inactive” each time. In addition, the Potency result in [7], in experiment [8], in experiment [9], in experiment [10], in experiment [11] and in experiment [12] was “inactive” in each case. The Potency entry in [13], in experiment [14], in experiment [15], in experiment [16], in experiment [17] and in [18] was “inactive” each time. Also, the Potency result in experiment [19] and in [20] was “inactive” throughout.

For `Nc1ncn([C@@H]2O[C@H](CO)[C@@H](O)[C@H]2O)c(=O)n1`, the Potency result in experiment [1], in experiment [2], in [3], in experiment [4], in [5] and in experiment [6] was “inactive” in each case. Moreover, the Potency entry in experiment [7], in [8], in experiment [9], in experiment [10], in [11] and in [12] was “inactive” each time. Further, the Potency result in [13], in [14], in experiment [15], in experiment [16], in experiment [17] and in experiment [18] was “inactive” each time. Further, the Potency result in experiment [19] and in experiment [20] was “inactive” throughout.

For `CCN(CC)CC(=O)Nc1c(C)cccc1C`, the Potency entry in experiment [1], in experiment [2], in [3], in experiment [4], in experiment [5] and in experiment [6] was “inactive” in each case. Also, the Potency entry in experiment [7], in experiment [8], in [9], in experiment [10], in experiment [11] and in experiment [12] was “inactive” in each case. Also, the Potency result in experiment [13], in experiment [14], in experiment [15], in experiment [16], in experiment [17] and in [18] was “inactive” throughout. Moreover, the Potency entry in experiment [19] and in [20] was “inactive” each time.

On to `NCCCNCCSP(=O)(O)O`, for which the Potency entry in [1], in experiment [2], in [3], in experiment [4], in experiment [5] and in [6] was “inactive” in each case. The Potency result in experiment [7], in experiment [8], in [9], in experiment [10], in experiment [11] and in experiment [12] was “inactive” each time. In addition, the Potency entry in experiment [13], in experiment [14], in [15], in experiment [16], in experiment [17] and in experiment [18] was “inactive” in each case. Also, the Potency entry in [19] and in [20] was “inactive” each time.

For the compound `C[N+](C)(C)CCOC(=O)CCC(=O)OCC[N+](C)(C)C`, the Potency result in [1], in experiment [2], in experiment [3], in experiment [4], in experiment [5] and in [6] was “inactive” in each case. Moreover, the Potency entry in experiment [7], in experiment [8], in [9], in experiment [10], in [11] and in experiment [12] was “inactive” each time. In addition, the Potency entry in experiment [13], in experiment [14], in experiment [15], in experiment [16], in [17] and in experiment [18] was “inactive” in each case. Moreover, the Potency result in [19] and in experiment [20] was “inactive” throughout.

In the case of `COc1ccc([C@@H]2Sc3ccccc3N(CCN(C)C)C(=O)[C@@H]2OC(C)=O)cc1`, the Potency result in experiment [1], in [2], in [3], in [4], in experiment [5] and in [6] was “inactive” each time. Moreover, the Potency result in [7], in [8], in experiment [9], in experiment [10], in experiment [12] and in experiment [13] was “inactive” throughout. Besides, the Potency entry in experiment [14], in experiment [15], in experiment [16], in experiment [17], in experiment [18] and in experiment [19] was “inactive” each time. Besides, the Potency entry in [20] is “inactive”. In addition, the Potency in experiment [11] is 10 µM (active).

As for `CCN1CCC[C@H]1CNC(=O)c1c(O)c(Cl)cc(Cl)c1OC`, the Potency result in [1], in [2], in experiment [3], in experiment [4], in experiment [5] and in experiment [6] was “inactive” throughout. The Potency entry in experiment [7], in experiment [8], in experiment [9], in experiment [10], in experiment [11] and in [12] was “inactive” throughout. Also, the Potency entry in experiment [13], in experiment [14], in experiment [15], in [16], in [17] and in experiment [18] was “inactive” throughout. Also, the Potency result in [19] and in experiment [20] was “inactive” in each case.

As for `O=C(O)CCCCCCCC(=O)O`, the Potency result in experiment [1], in experiment [2], in [3], in experiment [4], in experiment [5] and in experiment [6] was “inactive” each time. Besides, the Potency result in experiment [7], in experiment [8], in experiment [9], in experiment [10], in experiment [11] and in experiment [12] was “inactive” in each case. The Potency result in [13], in experiment [14], in experiment [15], in experiment [16], in experiment [17] and in experiment [18] was “inactive” each time. Besides, the Potency entry in experiment [19] and in experiment [20] was “inactive” in each case.

As for `CC(N=C(NC#N)Nc1ccncc1)C(C)(C)C` (stereo not given), the Potency result in experiment [1], in experiment [2], in experiment [3], in [4], in experiment [5] and in experiment [6] was “inactive” throughout. The Potency result in experiment [7], in experiment [8], in experiment [9], in experiment [10], in [11] and in experiment [12] was “inactive” in each case. Also, the Potency result in [13], in experiment [14], in experiment [15], in [16], in experiment [17] and in experiment [18] was “inactive” throughout. For the same compound, the Potency entry in [19] and in [20] was “inactive” each time.

Consider `NS(=O)(=O)c1cc2c(cc1Cl)NC(C1CC3C=CC1C3)NS2(=O)=O` (stereo not given), for which the Potency result in experiment [1], in experiment [2], in [3], in [4], in experiment [5] and in experiment [6] was “inactive” in each case. The Potency entry in experiment [7], in [8], in experiment [9], in [10], in experiment [11] and in experiment [12] was “inactive” in each case. The Potency entry in experiment [13], in [14], in experiment [15], in experiment [16], in experiment [17] and in [18] was “inactive” throughout. Also, the Potency result in experiment [19] and in experiment [20] was “inactive” throughout.

Consider `C[N+](C)(C)CCOC(N)=O`, for which the Potency entry in experiment [1], in [2], in experiment [3], in experiment [4], in experiment [5] and in experiment [6] was “inactive” in each case. Further, the Potency entry in experiment [7], in [8], in experiment [9], in experiment [10], in experiment [11] and in [12] was “inactive” each time. The Potency result in experiment [13], in experiment [14], in experiment [15], in experiment [16], in experiment [17] and in [18] was “inactive” each time. Further, the Potency entry in experiment [19] and in [20] was “inactive” throughout.

`C[C@H](CS)C(=O)N1CCC[C@H]1C(=O)O`: the Potency entry in experiment [1], in experiment [2], in experiment [3], in experiment [4], in experiment [5] and in experiment [6] was “inactive” in each case. The Potency entry in experiment [7], in experiment [8], in experiment [9], in experiment [10], in [11] and in experiment [12] was “inactive” in each case. For the same compound, the Potency entry in experiment [13], in experiment [14], in experiment [15], in experiment [16], in experiment [17] and in experiment [18] was “inactive” each time. The Potency result in experiment [19] and in experiment [20] was “inactive” in each case.

Take `FC(F)(F)c1ccccc1-n1ccnc1`: the Potency result in experiment [1], in experiment [2], in experiment [3], in experiment [4], in [5] and in experiment [6] was “inactive” throughout. The Potency result in experiment [7], in experiment [8], in experiment [9], in experiment [10], in [11] and in experiment [12] was “inactive” each time. For the same compound, the Potency entry in [13], in experiment [14], in [15], in [16], in [17] and in [18] was “inactive” throughout. Also, the Potency entry in [19] and in experiment [20] was “inactive” in each case.
